The entries come from a sample that favours the strongest signals as a whole.
B1: SBD (Rhizopus oryzae), P07683 (protein)
chain: ASIPSSASVQLDSYNYDGSTFSGKIYVKNIAYSKKVTVVYADGSDNWNNNGNIIAASFSGPISGSNYEYWTFSASVKGIKEFYIKYEVSGKTYYDNNNSANYQVS
B2: LKITALY (Gibberella zeae) (protein)
chain: MGNFHESSNNIWLEDGHILHAECGNGEGDYVESTLDLDYYIGNDDGSFSWGGENFSGSASNITLDIEGDDNIPVLRAELNPMDGDPVEANVNLSERIGNDCGTLIFLA

Assays:
Assay in all cases: glycan array binding signal (z-score within array); higher = stronger binding
Conditions in all cases: glycan notation: IUPAC condensed, linker removed
[1] = biological target: Neu5Ac(a2-3)Gal(b1-4)GlcNAc(b1-3)Gal(b1-4)[Fuc(a1-3)]GlcNAc
Method in brief: (§1)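 The Consortium for Functional Glycomics database supplied 3228 glycan arrays, of which those lacking an available protein sequence were dropped. The binding signal, a within-array Z-score, was averaged across arrays of the same protein sequence and across linkers. Negative scores can be read as non-binding.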

[2] = biological target: Neu5Ac(a2-3)Gal(b1-4)[Fuc(a1-3)]GlcNAc(b1-3)GalNAc
Method in brief: as §1

[3] = biological target: Neu5Ac(a2-6)Gal(b1-4)GlcNAc(b1-2)Man(a1-3)[Gal(b1-4)GlcNAc(b1-2)Man(a1-6)]Man(b1-4)GlcNAc(b1-4)GlcNAc
Method in brief: as §1

[4] = biological target: Neu5Ac(a2-6)Gal(b1-4)GlcNAc(b1-2)Man(a1-6)[GlcNAc(b1-2)Man(a1-3)]Man(b1-4)GlcNAc(b1-4)GlcNAc
Method in brief: as §1

[5] = biological target: Neu5Ac(a2-6)GlcNAc(b1-4)GlcNAc
Method in brief: as §1

[6] = biological target: Neu5Ac9Ac(a2-6)Gal(b1-4)GlcNAc
Method in brief: as §1

[7] = biological target: Fuc(a1-2)Gal(b1-3)GalNAc
Method in brief: as §1

[8] = biological target: Fuc(a1-2)Gal(b1-4)GlcNAc(b1-3)Gal(b1-4)GlcNAc
Method in brief: as §1

[9] = biological target: Fuc(a1-2)[GalNAc(a1-3)]Gal
Method in brief: as §1

[10] = biological target: Fuc(a1-2)[GalNAc(b1-3)]Gal
Method in brief: as §1

[11] = biological target: Gal(a1-3)Gal
Method in brief: as §1

[12] = biological target: Gal(a1-6)Glc
Method in brief: as §1

[13] = biological target: Gal(b1-3)GalNAc(b1-4)Gal(b1-4)Glc
Method in brief: as §1

[14] = biological target: Gal(b1-3)[Fuc(a1-4)]GlcNAc(b1-3)Gal(b1-4)GlcNAc
Method in brief: as §1

[15] = biological target: Gal(b1-4)Glc
Method in brief: as §1

[16] = biological target: Gal(b1-4)GlcNAc(b1-6)Gal(b1-4)GlcNAc(b1-6)GalNAc
Method in brief: as §1

[17] = biological target: Gal3S(b1-3)GlcNAc
Method in brief: as §1

[18] = biological target: Gal3S(b1-4)Glc6S
Method in brief: as §1

[19] = biological target: Gal3S6S(b1-4)GlcNAc6S
Method in brief: as §1

[20] = biological target: Man(a1-3)[Man(a1-6)]Man(a1-6)[Man(a1-3)]Man(b1-4)GlcNAc(b1-4)GlcNAc
Method in brief: as §1

[21] = biological target: Neu5Ac(a2-3)Gal(b1-4)GlcNAc(b1-3)Gal(b1-4)GlcNAc(b1-3)Gal(b1-4)GlcNAc
Method in brief: as §1

[22] = biological target: Neu5Gc(a2-3)Gal(b1-3)[Fuc(a1-4)]GlcNAc
Method in brief: as §1

[23] = biological target: Neu5Gc(a2-3)Gal(b1-4)GlcNAc
Method in brief: as §1

| Binder | glycan array binding signal (z-score) [1] | glycan array binding signal (z-score) [2] | glycan array binding signal (z-score) [3] | glycan array binding signal (z-score) [4] | glycan array binding signal (z-score) [5] | glycan array binding signal (z-score) [6] | glycan array binding signal (z-score) [7] | glycan array binding signal (z-score) [8] | glycan array binding signal (z-score) [9] | glycan array binding signal (z-score) [10] | glycan array binding signal (z-score) [11] | glycan array binding signal (z-score) [12] | glycan array binding signal (z-score) [13] | glycan array binding signal (z-score) [14] | glycan array binding signal (z-score) [15] | glycan array binding signal (z-score) [16] | glycan array binding signal (z-score) [17] | glycan array binding signal (z-score) [18] | glycan array binding signal (z-score) [19] | glycan array binding signal (z-score) [20] | glycan array binding signal (z-score) [21] | glycan array binding signal (z-score) [22] | glycan array binding signal (z-score) [23] |
| --- | --- | --- | --- | --- | --- | --- | --- | --- | --- | --- | --- | --- | --- | --- | --- | --- | --- | --- | --- | --- | --- | --- | --- |
| B1 | -0.067 | 3.37 | -0.457 | 0.349 | 0.158 | -0.195 |  |  |  |  |  |  |  |  |  |  |  |  |  |  |  |  |  |
| B2 |  |  |  |  |  |  | -0.361 | -0.364 | -0.347 | -0.36 | -0.354 | -0.352 | -0.358 | -0.337 | -0.357 | -0.342 | 4.13 | 2.82 | 3.55 | -0.347 | 3.85 | -0.358 | 3.69 |

Reference: the supplement of paper PMC8728848
